# Where “and” joins values, the source holds several entries; their conditions need not be identical. Identical values can stand only once. In all, about 5,500 compounds went through this assay and about 2,000 (36%) were called active. Roughly 18% stayed inconclusive and do not appear here. Cut-off read from the data, not from the text of the source: active = normalized growth mostly below about 0.91 (no sharp cut-off); inconclusive = no clear call, values can overlap the other calls; inactive = mostly above about 0.92. The list shows a part of the results.
# Assay: chemical genetic growth profiling, strain panel (AID 1159580);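 note: tested at 20 µM; growth read once vehicle control cultures reached saturation at 30 °C; 1 = growth at the plate median or of vehicle wells; lower values mean less growth of the strain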
# Details: S. cerevisiae deletion strains, growth OD
smiles,measurement,setting,value
O=C(O)CCC(=O)c1ccc(-c2ccccc2)cc1,normalized growth,"locus YAL013W, strain DEP1, stronger effect = lower value",0.985 (inactive)
same,normalized growth,"locus YAL021C, strain ccr4, stronger effect = lower value",1.01 (inactive)
same,normalized growth,"locus YAL026C, strain drs2, stronger effect = lower value",0.976 (inactive)
same,normalized growth,"locus YAL030W, strain snc1, stronger effect = lower value",0.991 (inactive)
same,normalized growth,"locus YBL061C, strain skt5, stronger effect = lower value",0.989 (inactive)
same,normalized growth,"locus YBR009C, strain hhf1, stronger effect = lower value",0.998 (inactive)
same,normalized growth,"locus YBR021W, strain FUR4, stronger effect = lower value",0.964 (inactive)
same,normalized growth,"locus YBR023C, strain chs3, stronger effect = lower value",0.983 (inactive)
same,normalized growth,"locus YBR171W, strain sec66, stronger effect = lower value",0.983 (inactive)
same,normalized growth,"locus YBR229C, strain ROT2, stronger effect = lower value",0.986 (inactive)
same,normalized growth,"locus YBR231C, strain swc5, stronger effect = lower value",0.981 (inactive)
same,normalized growth,"locus YBR279W, strain paf1, stronger effect = lower value",0.975 (inactive)
same,normalized growth,"locus YCL011C, strain gbp2, stronger effect = lower value",1 (inactive)
same,normalized growth,"locus YCL016C, strain dcc1, stronger effect = lower value",0.999 (inactive)
same,normalized growth,"locus YCL029C, strain bik1, stronger effect = lower value",0.934 (inactive)
same,normalized growth,"locus YCL069W, strain vba3, stronger effect = lower value",0.983 (inactive)
same,normalized growth,"locus YCR088W, strain abp1, stronger effect = lower value",1.01 (inactive)
same,normalized growth,"locus YDL005C, strain med2, stronger effect = lower value",0.991 (inactive)
same,normalized growth,"locus YDL035C, strain GPR1, stronger effect = lower value",0.989 (inactive)
same,normalized growth,"locus YDL040C, strain nat1, stronger effect = lower value",0.986 (inactive)
same,normalized growth,"locus YDL074C, strain BRE1, stronger effect = lower value",0.957 (inactive)
same,normalized growth,"locus YDL101C, strain DUN1, stronger effect = lower value",0.959 (inactive)
same,normalized growth,"locus YDL134C, strain PPH21, stronger effect = lower value",0.972 (inactive)
same,normalized growth,"locus YDL185W, strain tfp1, stronger effect = lower value",0.962 (inactive)
same,normalized growth,"locus YDL192W, strain arf1, stronger effect = lower value",0.971 (inactive)
same,normalized growth,"locus YDR001C, strain nth1, stronger effect = lower value",0.982 (inactive)
same,normalized growth,"locus YDR069C, strain doa4, stronger effect = lower value",0.986 (inactive)
same,normalized growth,"locus YDR101C, strain arx1, stronger effect = lower value",0.964 (inactive)
same,normalized growth,"locus YDR137W, strain rgp1, stronger effect = lower value",0.793 (active)
same,normalized growth,"locus YDR150W, strain NUM1, stronger effect = lower value",0.99 (inactive)
same,normalized growth,"locus YDR159W, strain sac3, stronger effect = lower value",1.02 (inactive)
same,normalized growth,"locus YDR162C, strain NBP2, stronger effect = lower value",0.986 (inactive)
same,normalized growth,"locus YDR195W, strain ref2",0.929 (inactive)
same,normalized growth,"locus YDR297W, strain sur2, stronger effect = lower value",0.99 (inactive)
same,normalized growth,"locus YDR318W, strain mcm21, stronger effect = lower value",0.963 (inactive)
same,normalized growth,"locus YDR334W, strain swr1, stronger effect = lower value",0.977 (inactive)
same,normalized growth,"locus YDR335W, strain msn5, stronger effect = lower value",0.953 (inactive)
same,normalized growth,"locus YDR388W, stronger effect = lower value",0.958 (inactive)
same,normalized growth,"locus YDR392W, strain spt3, stronger effect = lower value",1.02 (inactive)
same,normalized growth,"locus YDR502C, strain sam2, stronger effect = lower value",0.987 (inactive)
same,normalized growth,"locus YEL003W, strain gim4, stronger effect = lower value",0.954 (inactive)
same,normalized growth,"locus YEL037C, strain rad23, stronger effect = lower value",0.97 (inactive)
same,normalized growth,"locus YEL061C, strain CIN8 (second series), stronger effect = lower value",0.978 (inactive)
same,normalized growth,"locus YEL061C, strain CIN8, stronger effect = lower value",0.998 (inactive)
same,normalized growth,"locus YER015W, strain faa2, stronger effect = lower value",0.991 (inactive)
same,normalized growth,"locus YER016W, strain bim1, stronger effect = lower value",0.995 (inactive)
same,normalized growth,"locus YER110C, stronger effect = lower value",0.973 (inactive)
same,normalized growth,"locus YER111C, strain swi4, stronger effect = lower value",0.988 (inactive)
same,normalized growth,"locus YER155C, strain BEM2 (second series), stronger effect = lower value",0.958 (inactive)
same,normalized growth,"locus YER155C, strain BEM2, stronger effect = lower value",0.986 (inactive)
same,normalized growth,"locus YER167W, strain BCK2, stronger effect = lower value",0.987 (inactive)
same,normalized growth,"locus YFR010W, strain ubp6, stronger effect = lower value",0.986 (inactive)
same,normalized growth,"locus YGL078C, strain dbp3, stronger effect = lower value",0.842 (active)
same,normalized growth,"locus YGL086W, strain mad1, stronger effect = lower value",0.985 (inactive)
same,normalized growth,"locus YGL167C, strain pmr1, stronger effect = lower value",0.969 (inactive)
same,normalized growth,"locus YGL173C, strain kem1, stronger effect = lower value",0.965 (inactive)
same,normalized growth,"locus YGL227W, strain vid30, stronger effect = lower value",1 (inactive)
same,normalized growth,"locus YGL240W, strain doc1, stronger effect = lower value",0.929 (inactive)
same,normalized growth,"locus YGL248W, strain PDE1, stronger effect = lower value",0.98 (inactive)
same,normalized growth,"locus YGL253W, strain hxk2, stronger effect = lower value",0.972 (inactive)
same,normalized growth,"locus YGR078C, strain PAC10, stronger effect = lower value",0.96 (inactive)
same,normalized growth,"locus YGR135W, strain pre9, stronger effect = lower value",0.946 (inactive)
same,normalized growth,"locus YGR229C, strain SMI1, stronger effect = lower value",0.986 (inactive)
same,normalized growth,"locus YGR252W, strain gcn5, stronger effect = lower value",0.861 (inactive)
same,normalized growth,"locus YHR013C, strain ard1, stronger effect = lower value",1 (inactive)
same,normalized growth,"locus YHR027C, strain rpn1, stronger effect = lower value",1 (inactive)
same,normalized growth,"locus YHR030C, strain SLT2, stronger effect = lower value",0.994 (inactive) and 0.66 (active)
same,normalized growth,"locus YHR079C, strain IRE1 (second series), stronger effect = lower value",0.947 (inactive)
same,normalized growth,"locus YHR079C, strain IRE1, stronger effect = lower value",0.739 (active)
same,normalized growth,"locus YHR094C, strain hxt1, stronger effect = lower value",0.984 (inactive)
same,normalized growth,"locus YHR129C, strain ARP1, stronger effect = lower value",0.988 (inactive)
same,normalized growth,"locus YHR142W, strain chs7, stronger effect = lower value",0.94 (inactive)
same,normalized growth,"locus YHR200W, strain rpn10, stronger effect = lower value",0.975 (inactive)
same,normalized growth,"locus YIL066C, strain RNR3, stronger effect = lower value",0.973 (inactive)
same,normalized growth,"locus YIL073C, strain SPO22, stronger effect = lower value",0.948 (inactive)
same,normalized growth,"locus YIL125W, strain kgd1, stronger effect = lower value",0.967 (inactive)
same,normalized growth,"locus YIR030C, strain dcg1, stronger effect = lower value",0.974 (inactive)
same,normalized growth,"locus YJL092W, strain hpr5, stronger effect = lower value",0.998 (inactive)
same,normalized growth,"locus YJL095W, strain BCK1 (second series), stronger effect = lower value",0.997 (inactive)
same,normalized growth,"locus YJL095W, strain BCK1, stronger effect = lower value",0.971 (inactive) and 0.676 (active)
same,normalized growth,"locus YJL115W, strain asf1, stronger effect = lower value",0.981 (inactive)
same,normalized growth,"locus YJL129C, strain trk1, stronger effect = lower value",0.915 (inactive)
same,normalized growth,"locus YJL134W, strain LCB3, stronger effect = lower value",0.99 (inactive)
same,normalized growth,"locus YJL154C, strain vps35, stronger effect = lower value",0.996 (inactive)
same,normalized growth,"locus YJL164C, strain tpk1, stronger effect = lower value",0.996 (inactive)
same,normalized growth,"locus YJL166W, strain qcr8, stronger effect = lower value",0.976 (inactive)
same,normalized growth,"locus YJL168C, strain set2, stronger effect = lower value",0.972 (inactive)
same,normalized growth,"locus YJL187C, strain SWE1 (second series), stronger effect = lower value",0.948 (inactive)
same,normalized growth,"locus YJR043C, strain POL32, stronger effect = lower value",0.937 (inactive)
same,normalized growth,"locus YJR066W, strain TOR1, stronger effect = lower value",0.706 (active)
same,normalized growth,"locus YJR075W, strain HOC1, stronger effect = lower value",0.963 (inactive)

# — PubChem BioAssay AID1159580 (chemical genetic matrix, 2015)
